# Screening data (PubChem)
# KCNQ2 inh: blocks the rat KCNQ2 potassium channel. O88943. CHO-K1 KCNQ2, FluxOR thallium flux, 20 min; stronger effect = lower value. B-score at 10 µM. 310,000 tested, 1.1% active;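 active = fluorescence ratio B-score at most minus 3 library SDs, with starting brightness B-score within 2 library SDs, cut at about -5.5 in these data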
# KCNQ2 enhance: enhances the rat KCNQ2 potassium channel | CHO-K1 KCNQ2, FluxOR thallium flux fluorescence; stronger effect = higher value | 310,000 tested, 0.54% active | B-score at 10 µM | O88943;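 active = fluorescence ratio B-score at least 3 SD of library B-scores, with initial fluorescence B-score within 3 of them, cut at about 5.3 in these data; same plate scores as AID 2156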;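 note: B-score of peak minus minimum over baseline fluorescence ratio after K+ and Tl+ stimulus; positive B-score means potentiation of KCNQ2 with more thallium influx and brighter signal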
# * marks the source's active call; other numbers are inactive results; i = inactive; x = no result given. Shown are actives, neighbours in structure and some others; about 1.6% of the full set was active somewhere.
SMILES,KCNQ2 inh,KCNQ2 enhance
COC(=O)c1cccc(NC(=O)c2cc3sccc3n2C)c1,i,x
Cc1ccc(N/C=C2\C(=O)C3(C)CCC2C3(C)C)cc1C (stereo not given),-6.46*,-6.46
COc1cc(C(=O)NC(=S)N(CCc2ccccc2)CCc2ccccc2)cc(OC)c1OC,i,18.1*
CCCn1c(SCC(=O)Nc2ccccc2-c2ccccc2)nnc1-c1ccoc1C,-5.8*,-5.8
O=C(/C=C/c1cccs1)N1CCC2(CC1)Oc1ccc(Cl)cc1C(=O)C21CC(c2cccnc2)=NO1 (stereo not given),-6.84*,-6.84
COc1cccc(NC(=O)c2ccccc2-c2ccccc2)c1,i,0.02
Cc1ccc(NC(=O)c2nc(S(=O)(=O)Cc3ccccc3)ncc2Cl)cc1,i,0.15
O=C(COC(=O)CC(c1ccccc1)c1ccccc1)Nc1ccc(F)c(F)c1,-8.08*,-8.08
O=C(c1ccc(Cl)c(S(=O)(=O)N2CCCC2)c1)N1CCN(c2ccccn2)CC1,i,0.71
O=C(N/N=C/c1ccccn1)c1sc2ccccc2c1Cl,i,13.6*
O=C(CSc1nc2ccccc2nc1N1CCOCC1)N1CCN(c2ccccc2)CC1,i,0.21
COC(=O)c1ccc(/C=N/N2CCN(Cc3ccccc3Cl)CC2)cc1,i,x
O=c1ccc(N=Nc2ccccc2)ccc1O,i,19.2*
CCOc1ccc(S(=O)(=O)N2CCN(C(=O)c3ccc(-n4cncn4)c([N+](=O)[O-])c3)CC2)cc1,i,0.1
O=C(COc1cccc2cccnc12)N/N=C/c1ccc(O)cc1,i,0.71
N=c1n(Cc2ccc(Cl)cc2)c2ccccc2n1CC(O)COc1ccccc1 (stereo not given),i,x
O=C(COc1cccc2cccnc12)N/N=C/c1cccn1-c1ccc(F)cc1,-7.19*,-7.19
CCOC(=O)C(Cc1ccccc1)C(=O)Nc1cccc2ccccc12 (stereo not given),-5.85*,-5.85
CC1=CC(=O)O[C@@H]1[C@@]1(C)C[C@H]2OC(=O)C[C@H]3[C@@H](C)C(=O)C(O)=C1[C@@]23CO,i,0.52
O=c1[nH]cnc2c1sc1nc(-c3ccccc3)c3c(c12)CCCC3,i,1.54
COc1ccccc1C(=O)NCCSCc1ccccc1Cl,-6.38*,-6.38
Cc1ccccc1C(=O)NNC(=O)CSc1nc(-c2ccccc2)cc(=O)[nH]1,i,0.29
CC1CCN(C(=O)CCC(=O)N2CC(C)Oc3ccccc32)CC1 (stereo not given),i,x
COc1cc(NC(=O)c2cccs2)cc(OC)c1,i,6.61*
Cc1ccc(NC(=O)CCCn2c(=S)[nH]c3ccsc3c2=O)cc1C,i,x
SMILES,KCNQ2 inh,KCNQ2 enhance
c1ccc(-c2nc3ccccc3[nH]2)cc1,i,1.26
O=C(N/N=C/c1ccccn1)c1cc(-c2ccc(Br)cc2)nc2ccccc12,i,4.84
CC(=O)Cn1cnc2c(cnn2-c2ccc(C)c(C)c2)c1=O,i,0.13
CN1CCN(C2Cc3ccc(F)cc3Sc3cc(F)c(Cl)cc32)CC1 (stereo not given),i,x
OC(CCN1CCCCC1)(c1ccccc1)C1CCCCC1 (stereo not given),i,x
CCCN1CCC(NC(=O)C2CCN(C(C)=O)CC2)CC1,i,x
CCOC(=O)C1=C(C)NC(=S)NC1c1ccc(-c2ccc(Cl)cc2)o1 (stereo not given),i,7.79*
C/C(=C\C(=O)c1ccc(Cl)cc1)Nc1ccc(Br)cc1,-5.95*,-5.95
O=C(CSc1nnc(NC(=O)C2CC2)s1)Nc1cccc(F)c1,i,0.56
CC1CCCCC1Nc1ncnc2sccc12 (stereo not given),i,1.21
CCn1c(NCc2cccc(OC)c2OC)nc2ccccc21,-6.09*,-6.09
COc1ccc(NC(=O)CN(C)C(=O)CNC(=O)c2cccs2)cc1,i,0.2
COC(=O)c1c(NC(=O)C2CCCCC2)sc2c1CC(C)(C)NC2(C)C,i,x
COCCCNC(=O)c1cc(Nc2ccc(OC)cc2OC)nc2ccccc12,i,0.01
Cc1onc(-c2ccccc2)c1C(=O)NCCc1c[nH]c2ccccc12,-5.7*,-5.7
C=CCn1c(=O)c(C(=O)Nc2ccccc2C)c(O)c2ccccc21,-6.12*,-6.12
O=C(CN1CCN(c2ccccn2)CC1)Nc1ccccc1Br,i,x
Cc1ccccc1Oc1cccc(C(=O)/C(C#N)=C/N(C)C)c1,i,0.88
Cc1nc(NC(=O)C2CC2)sc1C(=O)N1CCCCC1,i,1.16
c1ccc2c(c1)CCN(c1ncnc3c1[nH]c1ccccc13)C2,i,x
Cc1ccc(SCc2nc(N)nc(Nc3ccccc3C)n2)c(C)c1,i,2.72
